The text below walks through data of PubChem BioAssay (EPA / NIEHS).

Several values for one entry are separate records, joined by “and”; a condition that tells them apart may be missing. Equal entries are not always repeated. Records with an inconclusive call do not appear. A structure can be active in one record and inactive in another. Activity calls are given as the source filed them. Rule for the calls: active = hit-call score of the fitted dose curve at least 0.9, where 1 is the maximum; inconclusive = response in the unintended direction; inactive = score below 0.9.

The target of experiment [1] is human Thyroid hormone Receptor alpha (TRa), THRA (gene 7067) (UniProt P10827). The experiment is described as follows: ATG_hTRa_XSP1: Attagene TRANS-FACTORIAL Multi-Species (XSP1) HepG2 Assay for human Thyroid hormone Receptor alpha (TRa) (AID 2283805). An outline of the steps: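 HepG2 cells transiently transfected with GAL4-UAS reporter units expressing chimeric NR-Gal4 proteins, dosed 24 hours with 3 nM 6-alpha-fluorotestosterone present. Reporter mRNA measured by RT-PCR and capillary electrophoresis; gain of signal fitted versus DMSO.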
Sequence of human Thyroid hormone Receptor alpha (TRa), THRA (gene 7067) (P10827 whole entry, looked up, the tested form may be a part): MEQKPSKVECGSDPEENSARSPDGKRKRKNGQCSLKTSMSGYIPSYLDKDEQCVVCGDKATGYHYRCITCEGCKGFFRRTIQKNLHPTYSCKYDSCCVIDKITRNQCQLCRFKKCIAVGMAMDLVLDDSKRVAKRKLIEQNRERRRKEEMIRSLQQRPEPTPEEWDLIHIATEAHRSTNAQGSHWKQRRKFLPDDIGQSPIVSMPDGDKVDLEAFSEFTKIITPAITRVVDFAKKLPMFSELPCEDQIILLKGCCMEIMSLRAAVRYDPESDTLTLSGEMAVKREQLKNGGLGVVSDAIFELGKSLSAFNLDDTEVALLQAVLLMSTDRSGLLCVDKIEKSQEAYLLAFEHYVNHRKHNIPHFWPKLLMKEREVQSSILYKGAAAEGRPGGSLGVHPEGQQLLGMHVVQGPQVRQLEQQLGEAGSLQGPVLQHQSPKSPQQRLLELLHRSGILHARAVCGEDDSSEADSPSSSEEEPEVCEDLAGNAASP

Experiment [2] has as its system turtle Thyroid Hormone Receptor, alpha (TRa), gene 101949057. The experiment is described as follows: ATG_trTRa_XSP1: Attagene TRANS-FACTORIAL Multi-Species (XSP1) HepG2 Assay for turtle Thyroid Hormone Receptor, alpha (TRa) (AID 2283806). An outline of the steps:
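HepG2 cells transiently transfected with GAL4-UAS reporter units and chimeric receptor-Gal4 constructs, with 3 nM 6-alpha-fluorotestosterone present. Reporter mRNA was quantified 24 h after dosing by RT-PCR, 6-FAM labelling and capillary electrophoresis; gain of signal versus DMSO.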

In experiment [3] the target is zebrafish Thyroid Hormone Receptor alpha (TRa), thraa (gene 30670) (UniProt Q98867). In words: ATG_zfTRa_XSP1: Attagene TRANS-FACTORIAL Multi-Species (XSP1) HepG2 Assay for zebrafish Thyroid Hormone Receptor alpha (TRa) (AID 2283807). An outline of the steps:
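HepG2 cells transiently transfected with GAL4-UAS reporter units including a zebrafish TRa–Gal4 chimera, dosed 24 h with 3 nM 6-alpha-fluorotestosterone present. Reporter mRNA quantified by RT-PCR and capillary electrophoresis; gain versus DMSO.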

Experiment [4] has as its target human Thyroid hormone Receptor beta (TRb), THRB (gene 7068) (UniProt P10828). The experiment is described as follows: ATG_hTRb_XSP1: Attagene TRANS-FACTORIAL Multi-Species (XSP1) HepG2 Assay for human Thyroid hormone Receptor beta (TRb) (AID 2283808). An outline of the steps:
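HepG2 cells transiently transfected with reporter units driving GAL4-UAS reporters for chimeric NR-Gal4 proteins; 24 h chemical exposure with 3 nM 6-alpha-fluorotestosterone present. Reporter mRNA quantified by RT-PCR and capillary electrophoresis, gain of signal versus DMSO.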

The target of experiment [5] is zebrafish Thyroid Hormone Receptor beta (TRb), thrb (gene 30607) (UniProt Q9PVE4). In words: ATG_zfTRb_XSP1: Attagene TRANS-FACTORIAL Multi-Species (XSP1) HepG2 Assay for zebrafish Thyroid Hormone Receptor beta (TRb) (AID 2283809). An outline of the steps:
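HepG2 cells transiently transfected with multiplexed GAL4-UAS reporter units expressing chimeric zebrafish TRb–Gal4. Dosed 24 h with 3 nM 6-alpha-fluorotestosterone present; reporter mRNA measured by RT-PCR, HpaI digestion and capillary electrophoresis; gain of signal versus DMSO.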

A short description of experiment [6]: ATG_XTT_Cytotoxicity_XSP1: Cytotoxicity Assessment in the Attagene TRANS-FACTORIAL Multi-Species (XSP1) HepG2 Assay (AID 2283810). An outline of the steps:
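XTT viability readout taken at 24 hours post-dosing in HepG2 liver cells co-treated with 3 nM 6-alpha-fluorotestosterone. Signal loss relative to DMSO controls reflects cytotoxicity.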

The test system of experiment [7] is turtle Estrogen Receptor (ERa), gene 101933533. The experiment is described as follows: ATG_trERa_XSP2: Attagene TRANS-FACTORIAL Multi-Species (XSP2) HepG2 Assay for turtle Estrogen Receptor (ERa) (AID 2283812).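 Note: human HepG2 liver cells transiently expressing turtle ERa-Gal4 chimeric receptor; actives raise reporter signal above DMSO so AC50 reflects agonist activity.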 An outline of the steps: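 HepG2 cells transiently transfected with GAL4-UAS reporter units expressing turtle ERa-Gal4 chimera. Reporter mRNA measured after 24 h dosing by RT-PCR, fluorescent labelling and capillary electrophoresis; gain of signal fitted versus DMSO.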

The target of experiment [8] is GAL4 Transcription Factor (Internal Marker), GAL4 (gene 855828) (UniProt P04386). The experiment is described as follows: ATG_GAL4_XSP2: Attagene TRANS-FACTORIAL Multi-Species (XSP2) HepG2 Assay for GAL4 Transcription Factor (Internal Marker) (AID 2283814).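 Note: GAL4 reporter mRNA background control in MRTU transfected cells not a receptor target.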 An outline of the steps: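 HepG2 cells transiently transfected with GAL4-UAS reporter units, stimulated with 3 nM 6-alpha-fluorotestosterone plus 1.5 nM norgestrel, dosed 24 h. Reporter mRNA by RT-PCR/capillary electrophoresis; gain-of-signal fit versus DMSO, background control.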
Sequence of GAL4 Transcription Factor (Internal Marker), GAL4 (gene 855828) (P04386 whole entry, looked up, the tested form may be a part): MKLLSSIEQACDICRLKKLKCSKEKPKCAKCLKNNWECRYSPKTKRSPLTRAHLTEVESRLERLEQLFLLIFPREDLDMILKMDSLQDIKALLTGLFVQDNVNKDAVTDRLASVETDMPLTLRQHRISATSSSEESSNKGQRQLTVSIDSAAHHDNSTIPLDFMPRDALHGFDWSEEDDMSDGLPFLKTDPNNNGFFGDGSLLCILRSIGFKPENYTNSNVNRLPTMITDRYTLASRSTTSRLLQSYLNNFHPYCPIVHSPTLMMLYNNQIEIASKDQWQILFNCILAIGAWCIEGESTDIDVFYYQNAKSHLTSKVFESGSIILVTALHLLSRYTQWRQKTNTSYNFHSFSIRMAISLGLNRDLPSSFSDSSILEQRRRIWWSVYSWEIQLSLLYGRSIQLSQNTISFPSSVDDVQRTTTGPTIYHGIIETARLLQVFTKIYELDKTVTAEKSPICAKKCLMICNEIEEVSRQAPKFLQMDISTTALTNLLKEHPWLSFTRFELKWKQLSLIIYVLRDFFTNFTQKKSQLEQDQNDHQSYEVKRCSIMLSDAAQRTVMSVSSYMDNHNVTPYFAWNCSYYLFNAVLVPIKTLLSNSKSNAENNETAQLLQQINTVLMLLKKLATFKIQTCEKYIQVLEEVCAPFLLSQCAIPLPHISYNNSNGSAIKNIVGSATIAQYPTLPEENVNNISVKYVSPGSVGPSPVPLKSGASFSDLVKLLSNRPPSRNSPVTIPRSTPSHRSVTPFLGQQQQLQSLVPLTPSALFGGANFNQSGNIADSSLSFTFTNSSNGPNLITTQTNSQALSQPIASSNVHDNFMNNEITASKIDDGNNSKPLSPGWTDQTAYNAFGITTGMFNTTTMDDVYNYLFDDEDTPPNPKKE

The test system of experiment [9] is turtle Androgen Receptor (AR), gene 101947425. The experiment is described as follows: ATG_trAR_XSP2: Attagene TRANS-FACTORIAL Multi-Species (XSP2) HepG2 Assay for turtle Androgen Receptor (AR) (AID 2283815). An outline of the steps: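 HepG2 cells transiently transfected with GAL4-UAS reporter units for chimeric NR-Gal4 receptors; 24 h dosing in presence of 3 nM 6-alpha-fluorotestosterone and 1.5 nM norgestrel. Reporter mRNA by RT-PCR and capillary electrophoresis, gain of signal versus DMSO.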

The target of experiment [10] is chicken Estrogen Receptor (ERa), ESR1 (gene 396099) (UniProt P06212). The experiment is described as follows: ATG_chERa_XSP2: Attagene TRANS-FACTORIAL Multi-Species (XSP2) HepG2 Assay for chicken Estrogen Receptor (ERa) (AID 2283817).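 Note: actives raise reporter signal above DMSO so AC50 reflects ER activation.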 An outline of the steps: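 HepG2 cells transiently transfected with multiplexed GAL4-UAS reporter units expressing chimeric chicken ERa-Gal4; 24 h compound exposure. Reporter mRNA measured by RT-PCR with 6-FAM labelling, HpaI digestion and capillary electrophoresis; gain-of-signal fitted versus DMSO.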
Sequence of chicken Estrogen Receptor (ERa), ESR1 (gene 396099) (P06212 whole entry, looked up, the tested form may be a part): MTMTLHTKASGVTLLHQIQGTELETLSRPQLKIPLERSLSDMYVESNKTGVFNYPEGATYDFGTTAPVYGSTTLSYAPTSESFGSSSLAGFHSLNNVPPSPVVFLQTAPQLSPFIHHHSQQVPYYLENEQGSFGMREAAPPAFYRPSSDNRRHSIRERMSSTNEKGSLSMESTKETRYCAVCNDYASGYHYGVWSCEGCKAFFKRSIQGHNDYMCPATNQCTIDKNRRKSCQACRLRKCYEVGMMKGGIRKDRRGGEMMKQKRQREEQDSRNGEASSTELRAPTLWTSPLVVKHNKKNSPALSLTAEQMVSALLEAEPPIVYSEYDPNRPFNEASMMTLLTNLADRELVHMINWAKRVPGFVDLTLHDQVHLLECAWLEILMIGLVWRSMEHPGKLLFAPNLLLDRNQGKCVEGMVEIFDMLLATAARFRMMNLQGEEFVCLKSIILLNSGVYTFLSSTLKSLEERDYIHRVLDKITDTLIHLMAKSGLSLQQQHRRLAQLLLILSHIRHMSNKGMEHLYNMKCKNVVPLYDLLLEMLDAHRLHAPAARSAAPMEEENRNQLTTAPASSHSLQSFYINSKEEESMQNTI

Experiment [11] concerns chicken Androgen Receptor (AR), gene 422165. In words: ATG_chAR_XSP2: Attagene TRANS-FACTORIAL Multi-Species (XSP2) HepG2 Assay for chicken Androgen Receptor (AR) (AID 2283819).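 Note: hits raise reporter mRNA above DMSO so potency is for activation.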 An outline of the steps: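 HepG2 cells transiently transfected with chicken AR–GAL4 chimeric reporter constructs, stimulated with 3 nM 6-alpha-fluorotestosterone plus 1.5 nM norgestrel, dosed 24 h. Reporter mRNA quantified by RT-PCR and capillary electrophoresis; gain of signal fitted versus DMSO.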

Experiment [12] relates to frog Estrogen Receptor (ER), gene 398734. The experiment is described as follows: ATG_frER1_XSP2: Attagene TRANS-FACTORIAL Multi-Species (XSP2) HepG2 Assay for frog Estrogen Receptor (ER) (AID 2283821).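 Note: hits raise reporter mRNA above DMSO baseline so potency means agonist or activator.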 An outline of the steps:
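HepG2, transient MRTU transfection, chimeric NR-GAL4/UAS reporters; 24 h compound exposure, 24-well. Readout: reporter mRNA via RT-PCR + capillary electrophoresis, fluorescence. Positive fit vs DMSO baseline.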

The nature of experiment [13]: ATG_M_19_XSP2: Attagene TRANS-FACTORIAL Multi-Species (XSP2) HepG2 Assay for M32 Transcription Factor (Internal Marker) (AID 2283822). An outline of the steps: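 Internal background marker in a multi-species nuclear receptor TRANS panel: transfected HepG2 cells exposed 24 h, with 3 nM 6-alpha-fluorotestosterone and 1.5 nM norgestrel present. Readout is RT-PCR of reporter transcripts resolved by capillary electrophoresis, gain-of-signal versus DMSO.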

Experiment [14] is described as follows: ATG_M_32_XSP2: Attagene TRANS-FACTORIAL Multi-Species (XSP2) HepG2 Assay for M19 Transcription Factor (Internal Marker) (AID 2283826). An outline of the steps: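 HepG2 cells transiently transfected with GAL4-UAS reporter units; XSP2 panel included 3 nM 6-alpha-fluorotestosterone and 1.5 nM norgestrel for androgen receptor stimulation. Reporter mRNA read 24 h post-dosing by RT-PCR/capillary electrophoresis; fitted upward versus DMSO.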

Experiment [15] addresses Estrogen receptor (Homo sapiens) (UniProt P03372). The experiment is described as follows: ATG_hERa_XSP2: Attagene TRANS-FACTORIAL Multi-Species (XSP2) HepG2 Assay for human Estrogen Receptor (ERa) (AID 2283827). An outline of the steps:
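HepG2 cells transiently transfected with multiplexed GAL4-UAS reporters driven by chimeric receptor-Gal4 proteins, dosed 24 h with 3 nM 6-alpha-fluorotestosterone and 1.5 nM norgestrel present. Reporter mRNA by RT-PCR and capillary electrophoresis; gain-of-signal fit versus DMSO.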

Experiment [16] in a line: ATG_M_06_XSP2: Attagene TRANS-FACTORIAL Multi-Species (XSP2) HepG2 Assay for M06 Transcription Factor (Internal Marker) (AID 2283811).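 Note: hits are increases in signal above the DMSO baseline.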 An outline of the steps:
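HepG2 cells transiently transfected with GAL4-UAS multi-reporter constructs, dosed 24 h with 3 nM 6-alpha-fluorotestosterone plus 1.5 nM norgestrel present to stimulate androgen receptor. Reporter mRNA quantified by RT-PCR, 6-FAM labelling, HpaI digestion and capillary electrophoresis; gain-of-signal fitted versus DMSO baseline.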

Experiment [17] concerns the target Estrogen receptor beta (Homo sapiens) (UniProt Q92731). In words: ATG_hERb_XSP2: Attagene TRANS-FACTORIAL Multi-Species (XSP2) HepG2 Assay for human Estrogen Receptor (ERb) (AID 2283813).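 Note: actives raise reporter mRNA above DMSO so AC50 reflects agonist induction.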 An outline of the steps:
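HepG2 cells transiently transfected with GAL4-UAS reporter units and chimeric human ERb-Gal4, 24 h exposure. Reporter mRNA quantified by RT-PCR with FAM labelling, HpaI digestion and capillary electrophoresis; gain of signal versus DMSO.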

Experiment [18] deals with zebrafish Estrogen Receptor (ER1), esr1 (gene 259252) (UniProt P57717). In words: ATG_zfER1_XSP2: Attagene TRANS-FACTORIAL Multi-Species (XSP2) HepG2 Assay for zebrafish Estrogen Receptor (ER1) (AID 2283816). An outline of the steps:
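HepG2 cells transiently transfected with a GAL4-UAS reporter and a chimeric zebrafish ER1-Gal4 construct, dosed 24 h. Reporter mRNA quantified by RT-PCR, labelling, HpaI digestion and capillary electrophoresis, relative to DMSO.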

In experiment [19] the test system is zebrafish Estrogen Receptor (ER2b), gene 317733. The experiment is described as follows: ATG_zfER2b_XSP2: Attagene TRANS-FACTORIAL Multi-Species (XSP2) HepG2 Assay for zebrafish Estrogen Receptor (ER2b) (AID 2283823).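 Note: fitted upward as reporter gain over DMSO so potency reflects activation.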 An outline of the steps: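 Reporter transcripts quantified by RT-PCR, fluorescent labelling and capillary electrophoresis after 24 h dosing of transfected HepG2 expressing zebrafish ER2b-GAL4 fusion. Medium contained 3 nM 6-alpha-fluorotestosterone plus 1.5 nM norgestrel; DMSO baseline.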

Sequence of human Thyroid hormone Receptor beta (TRb), THRB (gene 7068) (P10828 whole entry, looked up, the tested form may be a part): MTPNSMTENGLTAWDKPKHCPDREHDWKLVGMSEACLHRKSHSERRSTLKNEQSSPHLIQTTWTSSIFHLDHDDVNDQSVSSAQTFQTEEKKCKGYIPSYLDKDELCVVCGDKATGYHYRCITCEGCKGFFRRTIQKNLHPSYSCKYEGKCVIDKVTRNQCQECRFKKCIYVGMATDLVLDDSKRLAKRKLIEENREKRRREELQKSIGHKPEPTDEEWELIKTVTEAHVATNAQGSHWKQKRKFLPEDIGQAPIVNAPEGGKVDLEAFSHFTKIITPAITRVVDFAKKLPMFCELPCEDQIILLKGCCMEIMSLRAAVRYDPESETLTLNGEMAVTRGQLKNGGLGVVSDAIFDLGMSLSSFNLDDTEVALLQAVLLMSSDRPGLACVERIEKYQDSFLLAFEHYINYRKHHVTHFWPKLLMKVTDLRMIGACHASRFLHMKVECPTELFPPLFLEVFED
Sequence of Estrogen receptor beta (Homo sapiens) (Q92731 whole entry, looked up, the tested form may be a part): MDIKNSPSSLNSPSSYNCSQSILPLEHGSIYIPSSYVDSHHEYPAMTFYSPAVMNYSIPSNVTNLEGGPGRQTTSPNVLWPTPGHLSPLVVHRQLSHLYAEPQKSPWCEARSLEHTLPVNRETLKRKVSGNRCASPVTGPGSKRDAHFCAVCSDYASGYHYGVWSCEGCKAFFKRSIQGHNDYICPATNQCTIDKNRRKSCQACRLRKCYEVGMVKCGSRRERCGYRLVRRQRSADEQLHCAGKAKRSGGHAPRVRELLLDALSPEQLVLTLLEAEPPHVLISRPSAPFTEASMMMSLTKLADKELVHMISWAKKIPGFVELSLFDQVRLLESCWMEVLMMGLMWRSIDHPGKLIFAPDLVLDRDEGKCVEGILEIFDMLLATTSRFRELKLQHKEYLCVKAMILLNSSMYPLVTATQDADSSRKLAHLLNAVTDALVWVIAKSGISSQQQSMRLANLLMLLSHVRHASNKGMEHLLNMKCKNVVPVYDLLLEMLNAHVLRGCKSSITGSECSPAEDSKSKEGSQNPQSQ
Sequence of zebrafish Thyroid Hormone Receptor beta (TRb), thrb (gene 30607) (Q9PVE4 whole entry, looked up, the tested form may be a part): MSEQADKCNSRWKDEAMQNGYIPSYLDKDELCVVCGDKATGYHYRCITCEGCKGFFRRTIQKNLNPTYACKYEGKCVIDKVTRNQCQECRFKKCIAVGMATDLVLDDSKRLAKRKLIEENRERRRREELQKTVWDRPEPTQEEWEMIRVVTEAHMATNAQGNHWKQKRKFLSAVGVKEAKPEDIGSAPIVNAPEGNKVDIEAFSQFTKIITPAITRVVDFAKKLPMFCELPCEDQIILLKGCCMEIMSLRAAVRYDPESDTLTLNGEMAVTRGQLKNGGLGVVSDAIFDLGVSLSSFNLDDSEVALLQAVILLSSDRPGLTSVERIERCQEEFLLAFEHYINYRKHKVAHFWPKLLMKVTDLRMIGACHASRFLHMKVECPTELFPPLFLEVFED
Sequence of zebrafish Estrogen Receptor (ER1), esr1 (gene 259252) (P57717 whole entry, looked up, the tested form may be a part): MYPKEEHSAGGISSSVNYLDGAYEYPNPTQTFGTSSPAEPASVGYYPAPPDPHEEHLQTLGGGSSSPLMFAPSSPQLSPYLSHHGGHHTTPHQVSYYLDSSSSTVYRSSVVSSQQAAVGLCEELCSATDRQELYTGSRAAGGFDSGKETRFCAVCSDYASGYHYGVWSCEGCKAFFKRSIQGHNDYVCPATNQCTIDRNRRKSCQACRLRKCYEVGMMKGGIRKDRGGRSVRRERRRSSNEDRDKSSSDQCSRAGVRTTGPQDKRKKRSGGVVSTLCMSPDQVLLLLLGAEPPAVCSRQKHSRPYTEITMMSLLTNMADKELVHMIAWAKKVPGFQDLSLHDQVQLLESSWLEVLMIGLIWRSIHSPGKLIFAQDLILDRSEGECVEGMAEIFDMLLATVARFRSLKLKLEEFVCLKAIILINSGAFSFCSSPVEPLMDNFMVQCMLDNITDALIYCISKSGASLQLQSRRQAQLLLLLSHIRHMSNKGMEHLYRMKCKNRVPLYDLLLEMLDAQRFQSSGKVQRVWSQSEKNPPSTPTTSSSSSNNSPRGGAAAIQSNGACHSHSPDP
Sequence of Estrogen receptor (Homo sapiens) (P03372 whole entry, looked up, the tested form may be a part): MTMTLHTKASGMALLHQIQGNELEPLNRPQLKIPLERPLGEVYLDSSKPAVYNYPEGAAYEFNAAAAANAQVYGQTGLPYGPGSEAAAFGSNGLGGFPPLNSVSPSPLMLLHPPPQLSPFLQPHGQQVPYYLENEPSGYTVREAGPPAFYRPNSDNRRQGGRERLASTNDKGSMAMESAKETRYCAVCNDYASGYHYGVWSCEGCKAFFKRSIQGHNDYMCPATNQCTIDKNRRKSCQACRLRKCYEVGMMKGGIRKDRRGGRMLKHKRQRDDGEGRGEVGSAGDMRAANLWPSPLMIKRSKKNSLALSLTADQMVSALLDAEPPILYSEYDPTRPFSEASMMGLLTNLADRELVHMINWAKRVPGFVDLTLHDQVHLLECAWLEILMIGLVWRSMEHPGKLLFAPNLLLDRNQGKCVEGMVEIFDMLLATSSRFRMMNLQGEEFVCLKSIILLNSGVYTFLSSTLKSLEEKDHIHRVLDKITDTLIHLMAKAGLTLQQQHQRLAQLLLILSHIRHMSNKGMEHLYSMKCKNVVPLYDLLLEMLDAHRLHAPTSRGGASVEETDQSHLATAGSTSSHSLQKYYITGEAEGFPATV
Sequence of zebrafish Thyroid Hormone Receptor alpha (TRa), thraa (gene 30670) (Q98867 whole entry, looked up, the tested form may be a part): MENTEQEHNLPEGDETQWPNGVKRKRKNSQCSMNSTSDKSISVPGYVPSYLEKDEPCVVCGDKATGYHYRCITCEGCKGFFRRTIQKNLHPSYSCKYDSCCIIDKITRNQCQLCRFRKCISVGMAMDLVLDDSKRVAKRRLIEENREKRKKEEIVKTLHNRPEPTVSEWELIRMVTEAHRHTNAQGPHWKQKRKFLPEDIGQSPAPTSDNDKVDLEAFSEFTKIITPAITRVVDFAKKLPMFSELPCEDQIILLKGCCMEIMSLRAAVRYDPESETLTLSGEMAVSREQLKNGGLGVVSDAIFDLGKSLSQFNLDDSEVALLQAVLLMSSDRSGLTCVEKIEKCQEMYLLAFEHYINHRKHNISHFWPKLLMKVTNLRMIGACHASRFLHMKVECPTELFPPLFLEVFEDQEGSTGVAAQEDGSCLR

For `CC1(C)C(C=C(Cl)Cl)C1C(=O)OC(C#N)c1ccc(F)c(Oc2ccccc2)c1` (centres undefined), the compound was classed as inactive in experiment [1], in [2], in experiment [3], in experiment [4], in [5] and in [6]. Further, the compound was classed as inactive in experiment [7], in [8], in experiment [9], in experiment [10], in experiment [11] and in experiment [12]. Moreover, the call in experiment [13], in [14] and in experiment [15] was inactive.

Usually AC50 stands for the concentration at which the activity in the assay is half-maximal. Regarding `CC(C)(C)C(O)/C(=C\c1ccc(Cl)cc1Cl)n1cncn1` (centres undefined), the result in [16], in experiment [7], in experiment [17], in experiment [18], in experiment [10] and in [12] was inactive. In experiment [14], the compound was classed as inactive. In addition, the AC50 in experiment [17] was 8.38 µM (active); in [10], 16 µM (active); in experiment [19], 44 µM (active) and 14.4 µM (active); in experiment [15], 13.2 µM (active) and 17 µM (active).

Turning to `Oc1cc(Cl)ccc1Oc1ccc(Cl)cc1Cl`, the AC50 in experiment [1] is 7.06 µM (active); in experiment [2], 11.1 µM (active); in [3], 14 µM (active); in [6] it was 100 µM (active); in [8], 15.8 µM (active); in experiment [10], 7.48 µM (active). Besides, the AC50 in experiment [19] was 16.1 µM (active). Besides, the compound was called inactive in experiment [4], in experiment [5], in experiment [16], in [7], in [12] and in experiment [14].

For the compound `CCOCN(C(=O)CCl)c1c(C)cccc1CC`, the compound was called inactive in [6], in experiment [13] and in experiment [14]. Also, in experiment [19], the AC50 is 100 µM (active).

As for `O=S1OCC2C(CO1)C1(Cl)C(Cl)=C(Cl)C2(Cl)C1(Cl)Cl` (centres undefined), the outcome in experiment [1], in experiment [2], in experiment [3], in [4], in experiment [5] and in experiment [6] was inactive. The outcome in experiment [16], in experiment [18], in [10] and in [12] was inactive. In addition, the figures for the AC50 in experiment [7], in experiment [19] and in experiment [15] were 2.06 µM (active), 10 µM (active) and 1.04 µM (active), respectively.

On to `CCCN(CCOc1c(Cl)cc(Cl)cc1Cl)C(=O)n1ccnc1`, for which the result in experiment [1], in experiment [2], in [3], in experiment [4], in experiment [16] and in [7] was inactive. The compound was classed as inactive in [17], in [18], in [10], in experiment [12], in experiment [19] and in experiment [14]. For the same compound, the AC50 in [6] was 100 µM (active).
